# According to PubChem BioAssay (NCI):
# The panel holds about 83,000 compounds, 20% with a hit somewhere; the sample as a whole holds those more often.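 96-well plates, one dose, 48 hours. Percent growth reported; active if below 10.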 A number with no mark means an inactive call. Activity calls are given as the source filed them.
# Test system: U251 CNS
# Assay: NCI-60 one-dose screen, 48 h (100 = growth as untreated, 0 = no growth, -100 = all killed)
# Conditions: 10 µM unless noted
row,Compound,growth
1,NCCCOc1cc2ccccc2cc1C(=O)Nc1ccc(Cl)cc1OC(=O)c1cc2ccccc2cc1OCCCN,-93.6% (active)
2,CCCCCCCCCCCCCCCCNC(=S)N/N=C/c1ccc(O)cc1O,59.6%
3,CC1(C)N=C(N)N=C(N)N1c1cccc(CCCCOc2ccccc2)c1,11.4%
4,CCCC(C)c1cc(Cc2cc(Cl)cc(Cl)c2O)c(O)c(Cc2cc(Cl)cc(Cl)c2O)c1 (stereo not given),7.55% (active)
5,Oc1ccc(Br)cc1/C=N/NC(=S)NC12CC3CC(CC(C3)C1)C2,5.5% (active)
6,Cc1ccc([C@@H]2C[C@H](O)Cc3ccccc3N2)s1,99.6%
7,Cc1c(Cc2ccccc2)c(=O)oc2c(C)c(OCC(=O)n3nc(C#N)cc3N)ccc12,106%
8,N#CCc1ncc(-c2ccc(C(F)(F)F)cc2)c(NC2CCCCCC2)n1,22.4% [100 µM]
9,CCC1(CC)C(OC)NC(Br)=C(C#N)C1(C#N)C(N)=O (stereo not given),104%
10,CC1(C)Oc2cc3oc(=O)ccc3cc2C[C@@H]1OCCOS(=O)(=O)c1ccc(C#N)cc1,101%
11,CC(C)CCCCCOC(=O)c1ccccc1SSc1ccccc1C(=O)OCCCCCC(C)C,110%
12,C=C(NC(=O)[C@H](C(C)C)N(C)c1cccc2[nH]ccc12)C(=O)OC,99.6%
13,O=C(NC1CCN(Cc2ccccc2)CC1)c1cc(-c2cccnc2)nc2ccc(Cl)cc12,56.2%
14,Cc1c(CN(C)C)cc(C(C)C)cc1C(C)C,100%
15,Nc1ccc(S(=O)(=O)c2ccc(NO)cc2)cc1,101%
16,CCOC(=O)C1=C(C(F)(F)F)NC(=S)NC1CN1C(=O)c2ccccc2C1=O (stereo not given),102%
17,CC(=O)NCCN,97.3%
18,COc1ccc(Cn2cc3c(c2)-c2oncc2CC3)cc1OC,18.9%
19,Cc1ccc(C(=O)Nc2ccc(CN3CCN(C)CC3)c(C(F)(F)F)c2)cc1C#Cc1cncc2ncccc12,-93.8% (active)
20,Cc1nc2c(nnn2-c2ccccc2)c2nc(-c3ccc(Cl)cc3)oc(=O)c12,106%

row,Compound,growth
1,CC(=O)Nc1nc(C)c(C(=O)N/N=C/c2cccs2)s1,98.6%
2,CCCC(CCC)Oc1ccc(CCCC2=C(O)c3ccccc3C(=O)C2=O)cc1,27.1%
3,COc1ccc(-c2cc(C#N)c(NNC(C)=O)[nH]2)cc1,102%
4,CCCCCCCCCCCCCCCCCC(=O)Nc1ccc(O)cc1,93.4%
5,COc1ccc2c(N)ncc(C#Cc3cc(C(=O)Nc4ccc(CN5CCN(C)CC5)c(C(F)(F)F)c4)cnc3C)c2c1,-92.2% (active)
6,COC(=O)C1CC(=O)N(C(=O)Nc2ccc(Cl)cc2Cl)C1 (stereo not given),97.3%
7,COC(=O)CC(=O)C(=O)OC,102%
8,COc1ccc(C2=NN(C(=O)c3cc(-c4ccc(C)cc4)nc4ccccc34)C(c3cc(-c4ccccc4)nn3-c3ccccc3)C2)cc1 (stereo not given),85.3%
9,O=C(Nc1cccc(Cn2c(=O)[nH]c3ccc(Oc4ncccn4)cc3c2=O)c1)c1ccc(Cl)cc1,63%
10,CC(=O)Nc1ccc(CC#N)cc1Br,104%
11,CC1=C[C@@H]2c3c(c(O)c(O)c4oc5cc(O)cc(O)c5c(=O)c34)[C@@H](c3cc(O)c(O)c4oc5cc(O)cc(O)c5c(=O)c34)[C@@H]2C(C)(C)C1,-8.73% (active)
12,Brc1c(-c2ccncc2)nc2n1CCS2,91.3%
13,CC(C)(C)c1ccc(OCCOC(=O)CBr)cc1,103%
14,NC(N)=Nc1ccc(/C=C2\C=Cc3ccccc32)cc1,67.8%
15,O=C(Cc1ccccc1[N+](=O)[O-])c1ccc2c(c1)OCO2,98.8%
16,N#Cc1c(N)nc(Nc2nc3ccccc3[nH]2)nc1-c1ccc(Cl)cc1,97.6%
17,Oc1ccc(CN(Cc2ccc(C(F)(F)F)cc2)Cc2ccc(O)c3ncccc23)c2cccnc12,1.77% (active)
18,CCC(C)C1NC(=O)C(CC(C)C)NC(=O)C(C)NC(=O)C(C(C)C)NC(=O)C(CCCCN)NC(=O)C(CC(C)C)NC(=O)C(C(C)C)NC(=O)[C@H](C)NC(=O)C(C(C)CC)NC(=O)C(CCCN=C(N)N)NC(=O)C(CCCCN)NC(=O)C(CCCN=C(N)N)NC(=O)C(CCCCN)NC(=O)C([C@H](C)CC)NC(=O)C(CCCCN)NC1=O (stereo not given in full),3.51% (active)
19,COC(=O)c1ccc(C(=Nc2ccc(N(C)C(=O)CN3CCN(C)CC3)cc2)c2c(O)[nH]c3ccc(C(=O)OC)cc23)cc1,29%
20,O=C(C(=O)N1CCOCC1)c1ccc(O[C@H]2O[C@H](CO)[C@@H](O)[C@H](O)[C@@H]2O)cc1,104%
